Test results: paper PMC4666376, “Characterisation of aptamer–target interactions by branched selection and high-throughput sequencing of SELEX pools”
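Note: Pool frequency after one selection round with this target divided by frequency before selection.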

Each sequence was assayed against PAI-1 wild type, active (human, UniProt P05121 24-402) (assay: branched SELEX with high-throughput sequencing; PAI-1 immobilised on polyclonal anti-PAI-1 antibody; HBS (10 mM HEPES pH 7.4, 140 mM NaCl), 2 mM MgCl2, 2 mM CaCl2, 0.1% BSA; RNA pool 100 nM; PAI-1 captured on antibody-coated wells; 45 min; binding temperature not stated (PAI-1 capture at room temperature); high values mean tight binding). Settings: protein: recombinant; tags: N-terminal His6; structured_RNA; 2'-F pyrimidines.
PAI-1 wild type, active, sequence (P05121 24-402): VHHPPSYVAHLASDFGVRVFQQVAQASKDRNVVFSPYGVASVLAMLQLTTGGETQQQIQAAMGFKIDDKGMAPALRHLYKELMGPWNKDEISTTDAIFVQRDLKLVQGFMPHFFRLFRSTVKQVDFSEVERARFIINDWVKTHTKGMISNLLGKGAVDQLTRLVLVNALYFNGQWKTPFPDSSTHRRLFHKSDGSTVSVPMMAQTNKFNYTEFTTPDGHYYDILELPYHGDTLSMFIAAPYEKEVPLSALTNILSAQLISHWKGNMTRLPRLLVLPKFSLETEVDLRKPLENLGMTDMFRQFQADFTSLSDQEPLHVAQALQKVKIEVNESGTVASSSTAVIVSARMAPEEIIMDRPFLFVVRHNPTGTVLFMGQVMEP
With “GGGGCCACCAACGACAUUUACGCACCGUAGACUUAAUAGUCGAUUAGUACAUGUUGAUAUAAAUAGUGCCCAUGGAUC” the binding signal was 1.19 enrichment factor.
Sequence “GGGGCCACCAACGACAUUCGACCAGACGACAAGUCGUCGCACCGUAGAGUGUAGUUGAUAUAAAUAGUGCCCAUGGAUC” has a binding signal of 0.15 enrichment factor.
Work on “GGGGCCACCAACGACAUUGCCGUAGGUGCGGGAACACUUCACCGAUCGAUGUUGUUGAUAUAAAUAGUGCCCAUGGAUC” yielded a binding signal of 2.29 enrichment factor.
Sequence “GGGGCCACCAACGACAUUGUCGUAGGCAAGUGUACGAAUCUUUGCUGACCAGUGUUGAUAUAAAUAGUGCCCAUGGAUC” has a binding signal of 2.67 enrichment factor.
“GGGGCCACCAACGACAUUACCAUGUAGGCGUAAUUUCACGCUGACCAAGUGUUGUUGAUAUAAAUAGUGCCCAUGGAUC” showed a binding signal of 1.19 enrichment factor.
With “GGGGCCACCAACGACAUUACGUAGGUAGCAUUUAUAUGCUUGACCGAUCAAUCGUUGAUAUAAAUAGUGCCCAUGGAUC” the binding signal was 1.07 enrichment factor.
In the case of “GGGGCCACCAACGACAUUGAUCACUAAGGUUAGACCGGAGUGCCGUAGAAUGCGUUGAUAUAAAUAGUGCCCAUGGAUC”, the binding signal is reported as 0.88 enrichment factor.
In the case of “GGGGCCACCAACGACAUUGCGCUACGAUCAAAACACGUAGUAGUGCAACGAAUGUUGAUAUAAAUAGUGCCCAUGGAUC”, the binding signal is reported as 0.29 enrichment factor.
“GGGGCCACCAACGACAUUUUGAUCAACACAACGUAGGUCUAUGCGACCGAUAGUUGAUAUAAAUAGUGCCCAUGGAUC” was tested, and the binding signal was 2.02 enrichment factor.
“GGGGCCACCAACGACAUUGCCGUAGGAAUUCGUCCUGAGUUCCGAUCAAUAGCGUUGAUAUAAAUAGUGCCCAUGGAUC” was tested, and the binding signal was 0.74 enrichment factor.
“GGGGCCACCAACGACAUUCUGGCCGUAGGACAAUAGUCCGAUCCAGAUAUAGAGUUGAUAUAAAUAGUGCCCAUGGAUC” was tested, and the binding signal was 0.54 enrichment factor.
“GGGGCCACCAACGACAUUACGUAGCUGGGUUUCACCAGCGAUUAGUUGUUGAUAUAAAUAGUGCCCAUGGAUC” was tested, and the binding signal was 0.7 enrichment factor.
“GGGGCCACCAACGACAUUGCCGUAGGCGAUAAUACAUCGCUGAUCAUUUGUACGUUGAUAUAAAUAGUGCCCAUGGAUC” was tested, and the binding signal was 2.34 enrichment factor.
With “GGGGCCACCAACGACAUUAUUUUCCGGUCGUUUAGGUGUUCAACACUCCGGAUGUUGAUAUAAAUAGUGCCCAUGGAUC” the binding signal was 8.72 enrichment factor.
In the case of “GGGGCCACCAACGACAUUCGUGUUGUAUCUGUUAUACAGCAUGUUAUUUGUGCGUUGAUAUAAAUAGUGCCCAUGGAUC”, the binding signal is reported as 3.72 enrichment factor.
In the case of “GGGGCCACCAACGACAUUUUACUGUAGAGAAGAAUUACUUCUCGACCAAAUGUGGUUGAUAUAAAUAGUGCCCAUGGAUC”, the binding signal is reported as 0.55 enrichment factor.
For “GGGGCCACCAACGACAUUCAGGCCGUAGGAUGUUAUAUCCGAUCCUGAUCUUCGUUGAUAUAAAUAGUGCCCAUGGAUC”, the binding signal was 1.4 enrichment factor.
Work on “GGGGCCACCAACGACAUUGACCCGGUCACUUAUGUGGCCGAUAUCGUAGAUGCGUUGAUAUAAAUAGUGCCCAUGGAUC” yielded a binding signal of 0.2 enrichment factor.
In the case of “GGGGCCACCAACGACAUUGAUGAUCACUGUUUCGCGCAGUGCCGUAUAUCGAUGUUGAUAUAAAUAGUGCCCAUGGAUC”, the binding signal is reported as 4.36 enrichment factor.
“GGGGCCACCAACGACAUUGUCGUAGGCAGAUAGAUUAUAUCCGCUGACCAGUGUUGAUAUAAAUAGUGCCCAUGGAUC” gave a binding signal of 2.25 enrichment factor.
“GGGGCCACCAACGACAUUGAACUUGUAGUACCUGUAUUGGGUAUGACCUCAGUGUUGAUAUAAAUAGUGCCCAUGGAUC” was tested, and the binding signal was 1.61 enrichment factor.
Sequence “GGGGCCACCAACGACAUUACACUGUAGCGAGCCAGACUCGCGACCAAAUGCGUUGAUAUAAAUAGUGCCCAUGGAUC” has a binding signal of 0.89 enrichment factor.
“GGGGCCACCAACGACAUUAUGAGCCCUAUCUAUCGACCGAUCAUGUCACGUAGGUUGAUAUAAAUAGUGCCCAUGGAUC” was tested, and the binding signal was 1.38 enrichment factor.
In the case of “GGGGCCACCAACGACAUUCCGCUCAUGAUCUGUUAUCAUGAGUGCGUAGUACCGUUGAUAUAAAUAGUGCCCAUGGAUC”, the binding signal is reported as 1.08 enrichment factor.
With “GGGGCCACCAACGACAUUUCAUAACGUAGACUGUCUGAGUCGAUCAGAGUGUUGUUGAUAUAAAUAGUGCCCAUGGAUC” the binding signal was 1.68 enrichment factor.
“GGGGCCACCAACGACAUUGCUGUGCUAAUCGGUCUUCCGACGCAUAUUCGAAUGUUGAUAUAAAUAGUGCCCAUGGAUC” showed a binding signal of 0.63 enrichment factor.
“GGGGCCACCAACGACAUUGAGUCUCCUACACGCGUAGGUAAGUUCGUCUCAUUGUUGAUAUAAAUAGUGCCCAUGGAUC” gave a binding signal of 3.79 enrichment factor.
“GGGGCCACCAACGACAUUGACUAGACAUGAUGUUGCAUGUCACCAUGUAAAAUGUUGAUAUAAAUAGUGCCCAUGGAUC” gave a binding signal of 0.92 enrichment factor.
In the case of “GGGGCCACCAACGACAUUGCGCGAAGCGCUUACGCGUGUUGAUCGAAUGUUGUUGAUAUAAAUAGUGCCCAUGGAUC”, the binding signal is reported as 1.4 enrichment factor.
“GGGGCCACCAACGACAUUCGUAACGUAGGGAGUAUUCCCGAUCAGAAUGUACAGUUGAUAUAAAUAGUGCCCAUGGAUC” showed a binding signal of 0.36 enrichment factor.
“GGGGCCACCAACGACAUUGUGCCAUGUAGAUCUUUAGGAGAUCGACCAGCAGUGUUGAUAUAAAUAGUGCCCAUGGAUC” was tested, and the binding signal was 0.57 enrichment factor.
With “GGGGCCACCAACGACAUUGCAUCGUAGGCAUAUAGCUGACUGCAAUUUAGGACGUUGAUAUAAAUAGUGCCCAUGGAUC” the binding signal was 2 enrichment factor.
“GGGGCCACCAACGACAUUCACACAACGUAGGCUCGUGAGCCGAUCAGUGAUUAGUUGAUAUAAAUAGUGCCCAUGGAUC” gave a binding signal of 0.81 enrichment factor.
Work on “GGGGCCACCAACGACAUUAUGCCGUAGGCGCUAGAUGUGCCGAUCAUAAUGCAGUUGAUAUAAAUAGUGCCCAUGGAUC” yielded a binding signal of 0.5 enrichment factor.
In the case of “GGGGCCACCAACGACAUUUGGCGAGAUGCCAUCUUUACCUUAAUAGGUAGUUCGUUGAUAUAAAUAGUGCCCAUGGAUC”, the binding signal is reported as 2.77 enrichment factor.
